Pf growth 48h = P. falciparum growth inhibition at 48 hours (one generation) | P. falciparum luciferase growth in erythrocytes, 48 h | Potency, µM (titrated, usually from 28.7 µM), inactives show top-dose activity change, negative = inhibition, actives largely listed as inhibitors | 310,000 tested, 5.9% active | AID 504832
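Parasite viability was followed by luminescence of a genomically integrated firefly luciferase. Cultures held 0.1% parasitemia at 2% hematocrit (final), incubated under 5% CO2 at 37 C.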
HCV inhibitor = HCV inhibition | Huh7.5.1 HCVcc-Cre infection, luciferase reporter, 44 h | Potency, µM (highest dose often 41.8 µM), inactives show at the highest dose activity change, negative = inhibition, actives largely listed as inhibitors | 340,000 tested, 3.4% active
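HCVcc-Cre virus at an moi near 0.5 was added right after compound to cells cultured 4 h from seeding (1,000 cells/well). Luciferase activity was determined 44 h later, 15 min after substrate addition at RT.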
AmpC detergent = inhibitors of E. coli AmpC beta-lactamase with detergent; AmpC hydrolysis of nitrocefin, absorbance 480 nm, 0.01% Triton; Potency, µM (series often up to 114 µM), inactives show at the highest dose activity change, negative = inhibition, most hits filed as inhibitors; 370,000 tested, 0.041% active; P00811;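 note: 0% = no-compound wells and -100% = no-enzyme wells; nearly all actives have a fitted effect of over 25% in size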
Target sequence (P00811 whole entry, looked up): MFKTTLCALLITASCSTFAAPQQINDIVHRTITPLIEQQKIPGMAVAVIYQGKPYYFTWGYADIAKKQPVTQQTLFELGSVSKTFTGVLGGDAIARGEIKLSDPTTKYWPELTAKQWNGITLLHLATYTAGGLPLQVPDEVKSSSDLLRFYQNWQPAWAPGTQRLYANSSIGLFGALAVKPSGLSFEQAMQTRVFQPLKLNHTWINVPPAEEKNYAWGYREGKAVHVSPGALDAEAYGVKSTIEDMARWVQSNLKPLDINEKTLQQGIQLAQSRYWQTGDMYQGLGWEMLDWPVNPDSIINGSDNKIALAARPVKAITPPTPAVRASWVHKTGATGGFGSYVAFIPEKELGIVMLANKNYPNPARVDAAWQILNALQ
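AmpC (5.3 nM in the dispensed reagent) in 20 mM phosphate pH 7.0 with 0.01% (detergent screen) or 0.0001% Triton X-100 was preincubated with compounds for 15 min at room temperature. Nitrocefin was then added from an 800 uM solution, and hydrolysis was followed at 480 nm.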
Pf growth 96h = P. falciparum growth inhibition at 96 hours; AID 504834; P. falciparum luciferase reporter growth, 96 h; Potency, µM (titrated, usually from 28.7 µM), for inactives: at the top dose activity change, negative = inhibition, hits mostly inhibitors; 320,000 tested, 6.9% active
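Luminescence readout: decreased luciferase signal marks inhibited growth of reporter-expressing P. falciparum in infected red cells (2% hematocrit, 0.05% parasitemia final), exposed to compound two generations (96 h, 37 C, 5% CO2).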
AMA1 RON2 block = disrupts binding of P. falciparum AMA1 to RON2. AlphaScreen AMA1-biotinylated RON2 peptide binding. Potency, µM (top dose mostly 58.2 µM), inactives show at the highest dose activity change, negative = inhibition, most hits filed as inhibitors. 360,000 tested, 0.2% active. AID 720542;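 note: 0% = vehicle wells and -100% = peptide control; nearly all actives have a fitted effect of over 45% in size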
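AMA1 (3D7) with his tag at 25 nM final met compounds first, then biotinylated RON2 peptide at 25 nM; detection used donor plus acceptor beads, 10 µg/mL apiece, read by AlphaScreen after 30 min at room temperature.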
AmpC inh no detg = blocks E. coli AmpC beta-lactamase in detergent-free assay. P00811. AmpC nitrocefin hydrolysis, absorbance 480 nm, 0.0001% Triton. Potency, µM (highest dose often 57.1 µM), without a hit: at the top dose activity change, negative = inhibition, usual class: inhibitors. 330,000 tested, 0.52% active. AID 485341;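 note: plate controls were no compound for no effect and no enzyme for full effect; nearly all actives have a fitted effect of over 20% in size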
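AmpC (5.3 nM in the dispensed reagent) in 20 mM phosphate pH 7.0 with 0.01% (detergent screen) or 0.0001% Triton X-100 was preincubated with compounds for 15 min at room temperature. Nitrocefin was then added from an 800 uM solution, and hydrolysis was followed at 480 nm.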
* = called active by the depositor; ? = inconclusive; / = no result shown. Only some compounds are listed: those with a hit (about 11% of all), similar ones and a draw of the others. Calls come from the whole dose curve; as a rule, active = well fitted curve in the direction sought with a large enough effect; inconclusive = small, poorly fitted or top-dose-only effect, or another doubt; inactive = no such curve, though single readings can be large; an effect the other way counts as inactive or inconclusive. Unless noted, % is set by controls: 0 for no effect and ±100 for the full control effect; potency is the fitted concentration of half-maximal effect.

SMILES	Pf growth 48h	HCV inhibitor	AmpC detergent	Pf growth 96h	AMA1 RON2 block	AmpC inh no detg
COc1cc(NCC(=O)Nc2cccc(S(=O)(=O)N3CCCCC3)c2)cc(OC)c1OC	1.85µM*	?	-2.9%	?	46.7%	9.2%
CCOC(=O)C1=C(C)NC(=S)NC1c1ccc(OC(=O)c2ccco2)cc1 (stereo not drawn)	-3.2%	-14.7%	2.6%	?	35.8%	-28.8%
O=[N+]([O-])c1ccc(N2CCCCC2)c2ncccc12	-4.3%	-10.2%	7.4%	66.9%	?	-12.6%
Cc1cc(Br)ccc1OCCCCNC(C)(C)C	?	12.6µM*	?	?	-5.1%	54.8%
CCCCNCCCOc1ccc(C)cc1Br	?	-14.9%	-1.1%	2.33µM*	-4.9%	-4.1%
CC(=O)c1ccc(NC(=O)c2cn(-c3ccccc3)nc2-c2ccc(Br)cc2)cc1	/	/	13.5%	/	/	/
C[N+]12CCC(CC1)C(C(O)(c1cccc(Cl)c1)c1cccc(Cl)c1)C2 (stereo not drawn)	13.1µM*	1.9%	-12.0%	2.94µM*	-6.6%	43.3%
Cc1cc(=O)oc(C)c1C(=O)Nc1ccc2nsnc2c1	1.9%	4.9%	?	/	14.1%	-20.4%
CCOC(=O)c1c[nH]c2nc(C)ccc2c1=O	-28.5%	2.0%	2.4%	31.2%	-9.2%	-5.6%
Cc1cccc(N2CCN(C(=O)Cn3cccc3)CC2)c1C	/	-21.7%	-17.1%	4.15µM*	-1.3%	-6.6%
COC(=O)c1ccc(OC(=O)c2ccc(OCc3c(C)noc3C)c(OC)c2)cc1	14.5%	/	-8.6%	10.4µM*	/	1.3%
CC(C)OC(=O)C(C(=O)C(F)(F)F)c1cc(NS(=O)(=O)c2ccc3c4c(cccc24)C(=O)N3)ccc1O (stereo not drawn)	/	/	-5.9%	/	/	/
O=C(CCCSc1nc2ccccc2[nH]1)N1CCN(c2ccccc2)CC1	?	?	-1.7%	?	-15.4%	-11.7%
COc1cc(/C=C2\SC(=Nc3ccc(O)cc3)NC2=O)cc(OC)c1OC	?	3.98µM*	4.0%	?	1.8%	-17.4%
COc1ccc(C(=O)NC(=S)N(C)C2CCCCC2)cc1	-10.9%	15.9%	-14.6%	11.7µM*	77.3%	-13.2%
O=c1[nH]c2ccccc2nc1CCc1ccccc1	51.8%	?	-8.7%	96.4%	-18.2%	-35.2%
COc1ccc(N2CCN(C3CCCN(C(=O)CSC)C3)CC2)cc1 (stereo not drawn)	-0.2%	10.5%	-12.7%	0.0%	11.3%	-11.4%
O=C(c1ccc2ccccc2c1)C1CCCN(C(=O)CN2C(=O)CSC2=O)C1 (stereo not drawn)	21.2%	-5.2%	-7.7%	10.4µM*	-6.2%	78.6%
CCOC(=O)N1CCC2(CC1)C(C#N)=C(N)Oc1c2c(C)nn1-c1cccc(Cl)c1	9.28µM*	-14.5%	-6.8%	23.2%	-3.3%	-42.7%
CCc1cccc(C)c1NC(=O)CSc1nnc(N)s1	/	/	9.4%	/	/	/
CN(CC(=O)NC1CC1)S(=O)(=O)c1cc(Cl)ccc1Cl	4.15µM*	4.0%	3.1%	5.22µM*	-8.3%	11.7%
CCOC(=O)c1sc(NC(=O)CSCc2c(C)noc2C)nc1C	10.4µM*	?	2.8%	?	-1.0%	-26.7%
Cc1ccc(-n2c(SCC(=O)Nc3c(C)cccc3C)nc(O)c(C)c2=O)cc1	/	/	17.9%	/	/	/
COc1ccc(Nc2ccnc(Nc3ccc(OC)cc3)n2)cc1	?	?	-6.9%	?	?	-22.3%
COc1ccc(C(=O)NCCCN2CCOCC2)cc1OC	8.4%	26.3%	4.4%	36.5%	-13.4%	-6.8%
SMILES	Pf growth 48h	HCV inhibitor	AmpC detergent	Pf growth 96h	AMA1 RON2 block	AmpC inh no detg
CC(C)=CCC/C(C)=C/CC/C(C)=N/O	2.4%	6.3%	-5.1%	-13.4%	0.0%	-9.6%
O=C(Cn1cc(S(=O)(=O)c2ccccc2)c(=O)c2cc(Cl)ccc21)Nc1ccc2c(c1)OCO2	/	/	3.1%	/	/	/
Cc1ccc2occ(CN3CCN(c4ccccc4)CC3)c(=O)c2c1	5.0%	-12.0%	?	26.0%	-7.8%	0.5%
Cc1nc2nc(SCC(=O)NCCc3ccc(Cl)cc3)nn2c(C)c1Cc1c(F)cccc1Cl	/	/	4.0%	/	/	/
Cc1cc2oc(=O)cc(CSc3nnc(-c4cccs4)o3)c2cc1C(C)C	8.28µM*	10µM*	3.7%	?	-14.6%	-27.4%
CCCC(=O)N1CCN(c2nc3ccc(Br)cc3s2)CC1	21.8%	10µM*	-12.5%	-9.1%	-1.0%	110.1%
COc1cccc(C2c3c(oc4ccc(Cl)cc4c3=O)C(=O)N2c2cc(C)on2)c1OC (stereo not drawn)	8.6%	-12.9%	?	8.28µM*	2.5%	-15.6%
COc1cc(NC(=O)c2cnc3c(-c4ccc(F)cc4)c(C)nn3c2C)cc(OC)c1	/	/	2.3%	/	/	/
CCN(CC)C(=O)c1ccc(NC(=O)c2cc(S(=O)(=O)N3CCCCCC3)ccc2OC)cc1	7.38µM*	?	?	9.28µM*	-1.2%	207.8%
CCOC(=O)c1sc(NC(=O)CSc2nnc(-c3ccc(OC)cc3)n2CCOC)nc1C	?	?	?	13.1µM*	-8.7%	137.7%
Cc1ccc(C(=O)NC(=S)N(C)C2CCCCC2)cc1Br	?	/	-1.7%	?	/	-23.6%
CCOc1ccc(NC(=O)CCN2C(=O)C3CCCCC3C2=O)cc1OCC (stereo not drawn)	-17.4%	12.0%	-12.6%	-65.1%	-2.0%	-13.4%
CC/C(=N\NC(=O)c1ccccc1O)c1c(O)n(C2CCCCC2)c(=O)[nH]c1=O	?	2.1%	2.3%	11.7µM*	111.0%	-49.1%
Oc1ccccc1C1NCc2ccccc2-n2cccc21 (stereo not drawn)	13.1µM*	-15.4%	-4.5%	26.0%	-14.0%	-31.8%
Cc1cc(C)c2oc(C(=O)Nc3sc4c(c3C(=O)NCc3ccco3)CCCC4)cc(=O)c2c1	/	/	13.6%	/	/	/
CC(C)CC(NC(=O)OC(C)(C)C)c1cn([C@@H](Cc2ccc(O)cc2)C(=O)N2CCN(C(=O)OC(C)(C)C)CC2)nn1 (stereo partly drawn)	?	1.3%	3.0%	4.65µM*	-3.6%	127.8%
COc1ccc(-c2[nH]c3c(c2-c2c(-n4cccc4)n(C)c(=O)[nH]c2=O)c(=O)[nH]c(=O)n3C)cc1F	/	/	12.5%	/	/	/
CNC(=O)c1c(NC(=O)c2ccc(S(=O)(=O)N(C)c3ccccc3)cc2)sc2c1CCN(C(C)C)C2	0.586µM*	11.2µM*	-0.8%	?	-3.5%	161.8%
